High-throughput results (PubChem BioAssay)
Compounds with a hit are over-represented: about 3.5% of the library has one in this group of screens.
TR SRC2 fluor cs – alters Texas Red total fluorescence, flagging assay interference; TRb/SRC2 Texas Red total fluorescence interference; hit rate 0.29% among 280,000; Potency, µM (titrated, usually from 106 µM); active = well fitted curve in either direction with a large enough effect; inconclusive = small, poorly fitted or top-dose-only effect
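Flags fluorescent or light-absorbing compounds by total fluorescence, S + 2P, at 555 nm excitation and 632 nm emission. Mixture: 20 nM Texas Red SRC2 peptide, 0.6 uM human TRb LBD, 1 uM T3, 5% DMSO; compound exposure 5 h at ambient temperature.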
Tau fluor cs – counter-screen for tau fibril formation inhibitors; tau K18 P301L Alexa594 fluorescence, heparin fibrillization; Potency, µM (doses to about 57.7 µM); hit rate 0.93% among 280,000; note: nearly all actives have a fitted effect of over 55% in size
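Human K18 P301L tau (15 uM unlabeled plus 0.24 uM Alexa 594-labeled, final) in 100 mM sodium acetate pH 7 was mixed with compound and 20 uM heparin and incubated 6 hr at 37 C.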
Tau FP inhib – tau fibrillization inhibition (FP). AID 1468. K18 P301L tau heparin fibrillization, Alexa594 FP, 6 h. P10636. Potency, µM (top dose mostly 57.7 µM), actives largely listed as inhibitors. hit rate 0.39% among 280,000; note: nearly all actives have a fitted effect of over 55% in size
Target sequence (P10636 561-689 P618L limits assumed): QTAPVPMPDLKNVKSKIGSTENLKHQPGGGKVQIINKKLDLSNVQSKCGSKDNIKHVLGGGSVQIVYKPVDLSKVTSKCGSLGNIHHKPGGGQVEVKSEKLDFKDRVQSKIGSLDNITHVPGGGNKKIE
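Steps: dispense K18 P301L tau (15 uM plus 0.24 uM Alexa 594 tracer, final) in pH 7 sodium acetate; add compound; add heparin (20 uM final); incubate 6 hr, 37 C; add ThT (30 uM final); after 1 hr ambient, read FP.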
TRb SRC2 PPI – disrupts binding of human TR beta to SRC2 | P10828 | TRbeta-SRC2 peptide binding, fluorescence polarization; receptor liganded with 1 µM T3 | Potency, µM (series often up to 106 µM), most hits filed as inhibitors | hit rate 0.065% among 280,000 | AID 1469; note: nearly all actives have a fitted effect of over 50% in size
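Binding of a 20-amino-acid Texas Red SRC2 peptide (20 nM) to TRb ligand-binding domain (0.6 uM) with agonist T3 at 1 uM was followed by fluorescence polarization after a 5 hr room-temperature incubation.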
Tau fibril ThT – inhibitors of human tau fibril formation, thioflavin T binding. P10636. recombinant tau K18 P301L, heparin-induced fibrillization, ThT fluorescence. Potency, µM (series often up to 57.4 µM), most hits filed as inhibitors. hit rate 2.1% among 270,000; note: nearly all actives have a fitted effect of over 55% in size
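Using a mix of unlabeled (15 uM) and Alexa 594-labeled (0.24 uM) tau K18 P301L, heparin-triggered fibrillization over 6 hr at 37 C was scored by ThT fluorescence.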
KDM4E inh – JMJD2E (human) inhibition; hit rate 1.6% among 230,000; AID 2147; B2RXH2; Potency, µM (highest dose often 57.1 µM), most hits filed as inhibitors; JMJD2E catalytic domain, FDH-coupled NADH fluorescence (FDH is formaldehyde dehydrogenase); note: nearly all actives have a fitted effect of over 50% in size
Target sequence (B2RXH2 1-337 limits assumed): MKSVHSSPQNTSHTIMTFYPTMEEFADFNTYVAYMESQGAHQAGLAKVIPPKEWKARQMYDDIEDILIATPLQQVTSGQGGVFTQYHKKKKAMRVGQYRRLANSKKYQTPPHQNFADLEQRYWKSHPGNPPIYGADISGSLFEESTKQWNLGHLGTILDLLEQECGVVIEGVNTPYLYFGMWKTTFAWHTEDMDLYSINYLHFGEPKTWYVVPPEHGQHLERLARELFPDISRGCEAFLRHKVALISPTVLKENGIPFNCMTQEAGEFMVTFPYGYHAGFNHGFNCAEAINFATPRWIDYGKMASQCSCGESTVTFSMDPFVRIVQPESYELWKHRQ
Of the large screens only hits and unclear results are named; the others gave an inactive call; [ ] = another dose, or the depositor's remark. Unless noted, calls come from the whole dose curve; as a rule, active = well fitted curve in the direction sought with a large enough effect; inconclusive = small, poorly fitted or top-dose-only effect, or another doubt; inactive = no such curve, though single readings can be large; an effect the other way counts as inactive or inconclusive.

COc1ccc(Nc2nc(-c3ccccc3F)nc3ccccc23)cc1OC	Tau fluor cs 10µM[quencher], Tau fibril ThT inconclusive (no result: KDM4E inh)
CNS(=O)(=O)c1cccc(C(=O)OCC(=O)c2cc(C)n(-c3ccc4c(c3)OCO4)c2C)c1	Tau fluor cs inconclusive, Tau fibril ThT inconclusive
O=C(C1CCN(S(=O)(=O)c2cccnc2)CC1)N1CCCCC1	none
CCCCNC(=O)c1ccc2nc(-c3ccco3)c(-c3ccco3)nc2c1	Tau fluor cs inconclusive, Tau FP inhib inconclusive, Tau fibril ThT 16µM, KDM4E inh inconclusive
CNc1nc(Sc2cccc(C(F)(F)F)c2)cc(C(F)(F)F)n1	KDM4E inh inconclusive
CN(C)c1ccc(C(CNS(=O)(=O)c2ccc(F)cc2)c2c[nH]c3ccccc23)cc1 (stereo unspecified)	Tau fluor cs 11µM[quencher]
COc1cc(/C=C/C(=O)OCC(=O)Nc2ccc(C)c(S(=O)(=O)N3CCCCC3)c2)ccc1O	Tau fluor cs 14.1µM[quencher]
O=S(=O)(NC1CCCC1)c1ccccc1Cl	none
Cc1ccc(C)c(-n2c(SCC(=O)NCC3CCCO3)nnc2-c2ccoc2C)c1 (stereo unspecified)	Tau FP inhib 28µM, Tau fibril ThT inconclusive
COc1cccc(C2Nc3c(F)cc(Br)cc3C3C=CCC32)c1OC (stereo unspecified)	none
CCCC(=O)Nc1nnc(S(=O)(=O)N(C)c2ccccc2)s1	Tau fluor cs inconclusive, Tau fibril ThT 2.51µM (no result: KDM4E inh)
Cc1cccc(NC(=O)CN2C(=O)S/C(=C\c3ccccn3)C2=O)c1	none
Cc1ccc(CCNC(c2ccc(F)cc2)c2nnc(-c3ccccc3Cl)o2)cc1 (stereo unspecified)	none (no result: KDM4E inh)
COc1ccc(NC(=O)c2ccccc2NS(=O)(=O)c2ccc(C)cc2)c([N+](=O)[O-])c1	Tau fluor cs inconclusive, Tau fibril ThT inconclusive
CC1C/C(=C/c2ccncc2)C(=O)/C(=C/c2ccncc2)C1 (stereo unspecified)	Tau FP inhib inconclusive, Tau fibril ThT 8.91µM
CN(CC(=O)Nc1cc(S(=O)(=O)N2CCCC2)ccc1Cl)Cc1cccs1	none
CC(=O)c1ccc2c(c1)C1C=CCC1C(C(=O)O)N2 (stereo unspecified)	none
O=C1C(Cl)=C(Nc2cccc(O)c2)C(=O)N1Cc1ccccc1	Tau fluor cs inconclusive, Tau fibril ThT 14.1µM
C[C@@H](C(=O)CC(=O)OC(C)(C)C)[C@@H](O)c1ccccc1	none (no result: Tau fluor cs, Tau FP inhib, Tau fibril ThT, KDM4E inh)
COc1ccccc1NS(=O)(=O)c1cc(NC(=O)c2cc3ccccc3oc2=O)ccc1C	none
O=C(/C=C\NCC(=O)c1ccccc1)c1ccc2ccccc2c1	Tau fibril ThT inconclusive, KDM4E inh 18µM
CC(=O)Nc1ccc(N/C=C2/CCCC2=O)cc1	Tau fibril ThT inconclusive
CC1(C)Cc2c(C#N)c(N)sc(=S)c2CS1	Tau fluor cs inconclusive, Tau fibril ThT 17.8µM, KDM4E inh inconclusive
O=C(Nc1ccc(Cl)c(Cl)c1)Nc1cc(S(=O)(=O)N2CCOCC2)ccc1N1CCCC1	Tau fluor cs 7.9µM[quencher], Tau FP inhib inconclusive, KDM4E inh inconclusive
COc1ccc(C(C)=O)cc1COC(=O)c1ccc(OCc2c(C)noc2C)cc1	none
CCOC(=O)c1sc(NC(=O)CSc2nnc(Cc3ccccc3)o2)c(C#N)c1C	Tau fluor cs inconclusive, Tau FP inhib inconclusive, Tau fibril ThT 28.2µM
O=[N+]([O-])c1cccc(-c2csc(N/N=C/c3cccc(O)c3)n2)c1	Tau fluor cs 7.9µM[quencher], Tau fibril ThT 6.3µM
CCOC(=O)Cc1csc(NC(=O)c2csc(C)c2)n1	none
COc1ccc2c(c1)[nH]c1c(N3CCN(Cc4ccc5c(c4)OCO5)CC3)ncnc12	TR SRC2 fluor cs inconclusive, Tau fluor cs 16µM[quencher], TRb SRC2 PPI inconclusive, Tau fibril ThT inconclusive, KDM4E inh inconclusive
COc1ccc(C(=O)Nc2nnc(S(=O)(=O)N3CCCCCC3)s2)cc1OC	Tau fibril ThT inconclusive (no result: KDM4E inh)
